# Laboratory results reported in PubChem BioAssay (Tox21).
# Several values for one entry are separate records, joined by “and”; a condition that tells them apart may be missing. Equal entries are not always repeated. Inconclusive results are not listed. Where a call stands in place of a potency, no number is given. Activity calls are given as the source filed them. Unless noted, the call rests on the fitted dose curve; in most records, active means well fitted curve in the direction sought with a large enough effect in the repeat runs; inconclusive means weak or mixed curves; inactive means no such curve, though single readings can be large; an effect the other way counts as inactive or inconclusive.
# Experiments:
# [1] = qHTS assay for small molecule agonists of the p53 signaling pathway (AID 651631; calls by dose curve; further: nearly all actives have a fitted effect of over 15% in size; further: potency means the concentration at half of the fitted maximal effect)
# Procedure, shortened: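 p53RE-bla HCT-116 cells; compounds 16 h, 37 °C; LiveBLAzer B/G FRET substrate 2 h RT; fluorescence intensity read-out, qHTS format.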
# [2] = qHTS assay for small molecules that induce genotoxicity in human embryonic kidney cells expressing luciferase-tagged ATAD5 (AID 651632); further: nearly all actives have a fitted effect of over 15% in size; further: potency means the concentration at half of the fitted maximal effect
# Procedure, shortened: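 HEK293T cells carrying luciferase-tagged ATAD5 were given compound or DMSO vehicle and incubated 16 hr at 37C, 5% CO2. Luciferase activity was read after 30 min at room temperature with Amplite; a rise signals genotoxic stress.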
# [3] = qHTS assay for small molecule agonists of the p53 signaling pathway - cell viability (AID 651633; calls by dose curve; further: nearly all actives have a fitted effect of over 30% in size; further: potency means the concentration at half of the fitted maximal effect)
# Procedure, shortened: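 p53RE-bla cells, seeded at 4,000 per well and rested 5 h at 37 C/5% CO2, received compounds in DMSO for 16 h at 37 C. CellTiter-Glo was then added, and luminescence was read after 30 min at room temperature to gauge cytotoxicity.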
# [4] = qHTS assay for small molecules that induce genotoxicity in human embryonic kidney cells expressing luciferase-tagged ATAD5 - cell viability (AID 651634; calls by dose curve; further: nearly all actives have a fitted effect of over 25% in size; further: potency means the concentration at half of the fitted maximal effect)
# Procedure, shortened: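 HEK293T cells carrying luciferase-tagged ATAD5, 2,000 cells/well, exposed to compound for 15.5 hr at 37C. Viability read as live-cell protease activity by CellTiter-Fluor fluorescence after 30 min at 37C.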
# [5] = qHTS assay for small molecule disruptors of the mitochondrial membrane potential - cell viability (AID 720634; calls by dose curve; further: nearly all actives have a fitted effect of over 20% in size; further: potency means the concentration at half of the fitted maximal effect)
# Procedure, shortened: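 HepG2 cells, 2,000 per well, attached overnight, then treated 1 hr at 37 C, 5% CO2. Viability read as ATP by CellTiter-Glo luminescence after 30 min at room temperature. Read in the same wells as the m-MPI membrane-potential dye assay.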
# [6] = qHTS assay for small molecule disruptors of the mitochondrial membrane potential (AID 720635); further: potency means the concentration at half of the fitted maximal effect
# Procedure, shortened: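 HepG2 cells (2,000/well) attached overnight at 37C, then took compound for 1 hr at 37C, 5% CO2. Mito-MPS dye was added for 30 min; fluorescence was read at 490/535 nm (monomers) and 540/590 nm (aggregates).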
# [7] = qHTS assay to test for compound auto fluorescence at 535 nm (green) in HepG2 cells (AID 720675)
# [8] = qHTS assay to test for compound auto fluorescence at 460 nm (blue) in HEK293 cells (AID 720678)
# Procedure, shortened: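 Cells were seeded and left to adhere for 4-5 hr at 37C. Compounds were then pin-transferred. After an overnight incubation at 37C under 5% CO2, intrinsic fluorescence at 405/460 nm was measured and referenced to triamterene.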
# [9] = qHTS assay to test for compound auto fluorescence at 590 nm (red) in HEK293 cells (AID 720679)
# Procedure, shortened: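 Each well held 2,000 HEK293 cells in medium containing 10% dialyzed FBS. Following 4-5 hr attachment at 37C, 23 nL test compound or DMSO was added; plates sat overnight, and red fluorescence (540/590nm) was recorded.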
# [10] = qHTS assay to test for compound auto fluorescence at 535 nm (green) in HEK293 cells (AID 720680)
# [11] = qHTS assay to test for compound auto fluorescence at 460 nm (blue) in HEK293 cell free culture (AID 720681)
# Procedure, shortened: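 Test compounds were pinned into cell-free culture medium (DMEM with 10% FBS) and fluorescence was read directly at Ex/Em 405/460 nm. Signals were expressed as fluorescence equivalents of triamterene, with DMSO vehicle as control.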
# [12] = qHTS assay to test for compound auto fluorescence at 535 nm (green) in HEK293 cell free culture (AID 720682)
# Procedure, shortened: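 Cell-free medium (DMEM, 10% FBS) receives compound or DMSO by pintool. Plate read directly at Ex 485/Em 535 nm. Signal converted to fluorescein equivalency.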
# [13] = qHTS assay to test for compound auto fluorescence at 590 nm (red) in HEK293 cell free culture (AID 720683)
# Procedure, shortened: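 Tox21 10K library compounds were pinned into cell-free DMEM with 10% FBS and fluorescence was read at excitation 540 nm. Activity is expressed as Rose Bengal sodium equivalency.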
# [14] = qHTS assay to test for compound auto fluorescence at 590 nm (red) in HepG2 cell free culture (AID 720684)
# Procedure, shortened: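 Red fluorescence (540 nm excitation, 590 nm emission) was measured after compound transfer into cell-free MEM supplemented with 10% FBS. Values are equivalencies against Rose Bengal sodium.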
# [15] = qHTS assay to test for compound auto fluorescence at 460 nm (blue) in HepG2 cell free culture (AID 720685)
# Procedure, shortened: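 Compound (23 nL) or DMSO pinned into cell-free MEM with 10% FBS; blue fluorescence read at 405/460 nm excitation/emission, expressed as auto-fluorescence equivalency to triamterene.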
# [16] = qHTS assay to test for compound auto fluorescence at 535 nm (green) in HepG2 cell free culture (AID 720686)
# [17] = qHTS assay to test for compound auto fluorescence at 590 nm (red) in HepG2 cells (AID 720674)
# Procedure, shortened: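 Intrinsic compound fluorescence in the red window (Ex/Em 540/590 nm) is measured in attached HepG2 cells exposed for 1 hr, DMSO vehicle as baseline, benchmarked to Rose Bengal sodium.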
# [18] = qHTS assay to test for compound auto fluorescence at 460 nm (blue) in HepG2 cells (AID 720687)
# Procedure, shortened: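 Cells (2,000/well in MEM with 10% FBS) attached overnight at 37 C, then were exposed to compound or DMSO for 1 hr at 37 C, 5% CO2. Fluorescence read at Ex/Em 405/460 nm, expressed as triamterene-equivalent signal.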
# [19] = biological target: Glucocorticoid receptor (Homo sapiens) (UniProt P04150); experiment: qHTS assay to identify small molecule agonists of the glucocorticoid receptor (GR) signaling pathway (AID 720691; active means well fitted activation curve with a large enough effect in the signal ratio in the repeat runs, not every such curve was filed as active; the % refers to the signal ratio)
# Procedure, shortened: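 GR-bla HeLa cells carrying a GRE-driven beta-lactamase reporter, exposed to compounds for 18 h at 37 C. Reporter activation read as fluorescence after 2 h with LiveBLAzer B/G FRET substrate at room temperature.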
# [20] = biological target: Glucocorticoid receptor (Homo sapiens) (UniProt P04150); experiment: qHTS assay to identify small molecule antagonists of the glucocorticoid receptor (GR) signaling pathway (AID 720692; active means well fitted inhibition curve with a large enough effect in the signal ratio in the repeat runs, not every such curve was filed as active; the % refers to the signal ratio)
# Procedure, shortened: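 GR-bla HeLa cells carrying a GRE-driven beta-lactamase reporter received compound after 4 h plating, then dexamethasone (5 nM final). After 18 h at 37C, the FRET substrate was loaded for 2 h at room temperature and fluorescence read.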
# Glucocorticoid receptor (Homo sapiens), sequence (P04150 whole entry, looked up): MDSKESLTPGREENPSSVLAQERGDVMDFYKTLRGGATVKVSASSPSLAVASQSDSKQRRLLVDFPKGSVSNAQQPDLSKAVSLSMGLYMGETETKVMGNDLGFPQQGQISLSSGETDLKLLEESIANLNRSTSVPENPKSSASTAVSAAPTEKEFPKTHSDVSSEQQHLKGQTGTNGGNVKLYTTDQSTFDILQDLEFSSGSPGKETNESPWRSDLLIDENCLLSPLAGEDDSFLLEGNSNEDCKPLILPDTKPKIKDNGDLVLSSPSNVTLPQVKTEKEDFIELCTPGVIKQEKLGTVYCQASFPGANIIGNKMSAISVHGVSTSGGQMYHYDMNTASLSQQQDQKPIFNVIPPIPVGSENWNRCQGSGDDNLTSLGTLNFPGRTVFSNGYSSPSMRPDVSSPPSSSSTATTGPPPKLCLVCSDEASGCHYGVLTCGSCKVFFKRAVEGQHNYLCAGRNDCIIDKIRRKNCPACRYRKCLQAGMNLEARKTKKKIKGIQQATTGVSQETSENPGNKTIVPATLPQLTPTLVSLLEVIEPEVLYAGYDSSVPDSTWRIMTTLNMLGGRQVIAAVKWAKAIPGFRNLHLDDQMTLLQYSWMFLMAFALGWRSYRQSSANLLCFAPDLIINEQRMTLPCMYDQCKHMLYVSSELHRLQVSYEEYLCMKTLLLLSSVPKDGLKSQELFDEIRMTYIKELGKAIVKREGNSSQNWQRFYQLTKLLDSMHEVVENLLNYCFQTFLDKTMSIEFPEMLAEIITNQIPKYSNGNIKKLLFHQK
SMILES,Potency [1],Potency [2],Potency [3],Potency [4],Potency [5],Potency [6],outcome [7],outcome [8],outcome [9],outcome [10],outcome [11],outcome [12],outcome [13],outcome [14],outcome [15],outcome [16],outcome [17],outcome [18],Potency [19],Potency [20]
Nc1ccncc1,inactive,inactive,inactive,inactive,inactive,inactive,inactive,inactive,inactive,inactive,inactive,inactive,inactive,inactive,inactive,inactive,,,,
CCN(N=O)C(N)=O,inactive,inactive,inactive,inactive,inactive,inactive,inactive,,inactive,inactive,inactive,inactive,inactive,inactive,inactive,inactive,inactive,inactive,inactive,
CCCCN(CCCC)N=O,inactive,inactive,inactive,inactive,inactive,inactive,inactive,,,,inactive,inactive,inactive,inactive,inactive,inactive,inactive,inactive,inactive,inactive
O=C1C=CC(=O)C=C1,inactive,inactive,inactive,inactive,inactive,inactive,inactive,inactive,inactive,inactive,inactive,inactive,inactive,inactive,inactive,inactive,,,,
COC(=O)c1sccc1S(=O)(=O)NC(=O)Nc1nc(C)nc(OC)n1,inactive,inactive,inactive,inactive,inactive,inactive,inactive,inactive,inactive,,inactive,inactive,inactive,inactive,inactive,inactive,inactive,inactive,inactive,inactive
O=[N+]([O-])c1ccc(O)c([N+](=O)[O-])c1,inactive,inactive,inactive,27.4 µM (active) and 27.3 µM (active),10.9 µM (active),689 nM (active) and 545 nM (active),inactive,,inactive,inactive,inactive,inactive,inactive,inactive,inactive,inactive,inactive,inactive,,
c1nc[nH]n1,inactive,inactive,inactive,inactive,inactive,inactive,inactive,inactive,inactive,,inactive,inactive,inactive,inactive,inactive,inactive,inactive,inactive,inactive,inactive
Cc1ccccc1[N+](=O)[O-],inactive,inactive,inactive,inactive,inactive,inactive,inactive,inactive,inactive,inactive,inactive,inactive,inactive,inactive,inactive,inactive,inactive,inactive,inactive,inactive
CCN(CC)C(=O)SCc1ccc(Cl)cc1,inactive,inactive,inactive,inactive,inactive,19.9 µM (active) and 12.2 µM (active),inactive,inactive,inactive,inactive,inactive,inactive,inactive,inactive,inactive,inactive,inactive,inactive,inactive,inactive
CN(C)C(=O)Nc1ccc(Cl)cc1,inactive,inactive,inactive,inactive,inactive,inactive,inactive,inactive,inactive,inactive,inactive,inactive,inactive,inactive,inactive,inactive,,inactive,inactive,inactive
c1ccc(N=Nc2ccccc2)cc1,inactive,inactive,inactive,inactive,inactive,inactive,inactive,inactive,inactive,inactive,inactive,inactive,inactive,inactive,inactive,inactive,inactive,,inactive,inactive
CC(C)NC(C)C,inactive,inactive,inactive,inactive,inactive,inactive,inactive,,,inactive,inactive,inactive,inactive,inactive,inactive,inactive,inactive,inactive,inactive,inactive
Nc1ccc(Cl)cc1N,19.3 µM (active),56.7 µM (active) and 5.45 µM (active),inactive,inactive,inactive,4.5 µM (active) and 770 nM (active),inactive,inactive,inactive,inactive,inactive,inactive,inactive,inactive,inactive,inactive,,inactive,inactive,inactive
O=c1oc2ccccc2c(O)c1C(CC(O)c1ccc(-c2ccc(Br)cc2)cc1)c1ccccc1 (configuration not stated),21.1 µM (active) and 46 µM (active),inactive,9.44 µM (active) and 51.6 µM (active),inactive,6.68 µM (active),6.68 µM (active) and 23 µM (active),inactive,inactive,inactive,inactive,inactive,inactive,inactive,inactive,inactive,inactive,inactive,inactive,,
Nc1cccnc1,inactive,inactive,inactive,inactive,inactive,inactive,inactive,inactive,inactive,,inactive,inactive,inactive,inactive,inactive,inactive,inactive,inactive,,
